# Source: PubChem (Broad Institute)
# Glyco luc inh = N-linked glycosylation inhibition. D54 ERlucT glycosylation luciferase reporter, 24 h; percent of 100 nM tunicamycin response. reporter increase, % at 12.5 µM. 0.23% of 360,000 active. AID 588692;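 active = mean luciferase reporter signal, scaled so untreated is 0 and the glycosylation-blocking control 100, at or above a set limit in every replicate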;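 also: luciferase carries N-glycosylation sites so blocking glycosylation raises the light; 0% = median of neutral control wells and 100% = median of 100 nM tunicamycin wells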
# CDK5 inh = blocks human CDK5/p35 kinase activity; Q00535+Q15078; AID 488839; 0.01% of 330,000 active; inhibition, % at 10 µM; Recombinant CDK5/p35, ADP-Glo luminescence, 60 min;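 active = highest replicate inhibition of at least 50% and at least 75% of replicates reaching 50%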;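 also: plate controls were DMSO neutral control for no effect and GW8510 at 10 µM for full effect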
# Target sequence (Q00535 whole entry, looked up): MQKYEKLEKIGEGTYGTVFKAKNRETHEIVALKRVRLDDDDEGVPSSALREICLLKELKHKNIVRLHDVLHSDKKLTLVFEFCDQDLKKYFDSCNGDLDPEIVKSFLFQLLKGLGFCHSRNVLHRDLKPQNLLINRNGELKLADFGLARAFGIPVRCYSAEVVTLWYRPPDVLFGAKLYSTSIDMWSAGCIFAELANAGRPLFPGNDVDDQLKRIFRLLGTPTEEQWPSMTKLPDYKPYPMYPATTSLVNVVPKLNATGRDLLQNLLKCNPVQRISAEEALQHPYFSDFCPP
# Target sequence (Q15078 whole entry, looked up): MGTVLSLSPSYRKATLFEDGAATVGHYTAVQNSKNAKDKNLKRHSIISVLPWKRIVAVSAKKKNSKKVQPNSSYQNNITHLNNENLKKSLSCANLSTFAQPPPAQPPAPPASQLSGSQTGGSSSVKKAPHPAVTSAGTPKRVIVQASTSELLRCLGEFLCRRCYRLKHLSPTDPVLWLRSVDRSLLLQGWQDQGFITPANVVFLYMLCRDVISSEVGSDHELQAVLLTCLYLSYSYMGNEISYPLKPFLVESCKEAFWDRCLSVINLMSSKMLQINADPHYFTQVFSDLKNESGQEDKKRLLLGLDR
# ALR inh = inhibitors of human sulfhydryl oxidase ALR | inhibition, % (concentration not given with the values) | purified ALR, DTT oxidation, H2O2 HRP-luminol luminescence | P55789 | 3.8% of 290,000 active;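 active = mean replicate inhibition above about 79%, with every replicate also reaching it, limit read from the data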
# SUMO Mot1 rescue = SUMOylation pathway inhibition by Mot1-301 growth rescue | S. cerevisiae Mot1-301 growth rescue, ATP luminescence, 38.5C; percent above DMSO median, 100 means doubled | growth rescue, % at 18.8 µM | 1% of 320,000 active | AID 2716;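 active = every valid replicate shows activation above 250% relative to neutral control wells; inactive = the rest, any valid replicate at or below 250%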;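 also: OY570 slx delta 5 strain wells were the positive control but not used for scaling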
# NSD2 inh = NSD2 (human) methyltransferase inhibition; 0.54% of 310,000 active; O96028; inhibition, % at 12.5 µM; NSD2 peptide methylation, AlphaScreen, 120 min; in the data active = inhibition above about 50%
# Casp6 inh = blocks human caspase-6 cleavage activity; 0.53% of 350,000 active; purified caspase-6, Z-VEID-R110 cleavage fluorescence; inhibition, % at 12.5 µM; AID 686996; P55212;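 active = mean inhibition across replicates at least about 35%, with every replicate also reaching that limit, limit read from the data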;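 also: 0% = median of neutral control wells and 100% = no fluorescence left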
# AlphaScreen art = interferes with AlphaScreen signal, flagging NSD2 false positives; shares compounds with NSD2 inh; AlphaScreen artifact counterscreen, preloaded methylated H4 peptide; AC35, µM (series often up to 10 µM), without a hit: at the top dose activity change, negative = signal loss; 9.4% of 1,500 active; call rule not given here
# * hit, by the source's call; / = not tested or not shown. Hits are enriched below; roughly 3.9% of the tested compounds scored in any of these assays.
SMILES,Glyco luc inh,CDK5 inh,ALR inh,SUMO Mot1 rescue,NSD2 inh,Casp6 inh,AlphaScreen art
Cc1cc(C)nc(NS(=O)(=O)c2ccc(-n3cccc3)cc2)n1,-1,0,-6,-9,73*,/,-1%
CCC(=O)N[C@@H]1CC[C@H](CC(=O)NCC2CCCCC2)O[C@H]1CO,/,/,/,/,/,-1,/
Cc1ccc(S(=O)(=O)N(C)C[C@@H]2Oc3ccc(NC(=O)C4CC4)cc3CC(=O)N([C@H](C)CO)C[C@@H]2C)cc1,/,/,/,/,/,-1,/
Cc1ccc2c(CN(C)Cc3ccccc3)cc(=O)oc2c1,-6,/,/,/,/,7,/
Cc1cccc(-n2c(C)cc(/C=C3/C(=N)N4C(c5ccccc5)=CSC4=NC3=O)c2C)c1,-1,2,-3,17,0,1,/
COc1ccc(N2C(=O)C3C(C2=O)C(C(=O)c2ccc(Cl)cc2)N2CCCC32)cc1 (configuration not stated),16,0,10,0,79*,-2,-7%
CCCc1[nH]n(-c2nc3ccccc3s2)c(=O)c1C=NCCCN(CC)CC,0,-2,0,1,54*,-47,1%
CCCC#Cc1ccc2c(c1)O[C@@H](CN(C)C(=O)Nc1ccc(OC)cc1)[C@H](C)CN([C@H](C)CO)S2(=O)=O,/,/,/,/,/,-2,/
Cc1ccc(N2C(=O)N(CC(=O)Nc3cccc([N+](=O)[O-])c3C)C(=O)C2C)cc1 (configuration not stated),-1,0,-7,4,92*,0,-4%
Cc1noc(C)c1S(=O)(=O)N1CCN(S(=O)(=O)c2ccccc2C#N)CC1,-1,0,-4,-15,107*,-1,-1%
Cc1cc(/C=C\c2nc(O)c([N+](=O)[O-])c(=O)[nH]2)c(C)n1-c1ccccc1,0,1,24,185,62*,61*,-8%
C[C@@H]1CN([C@H](C)CO)C(=O)c2cc(-c3ccncc3)cnc2O[C@H]1CN(C)C(=O)Nc1ccc2c(c1)OCO2,/,/,/,/,/,1,/
CCCC#Cc1cnc2c(c1)C(=O)N([C@H](C)CO)C[C@@H](C)[C@@H](CN(C)Cc1ccc(C(=O)O)cc1)O2,/,/,/,/,/,-3,/
COc1ccc(/C=N/Nc2cc(N3CCCC3)nc(N3CCCC3)n2)cc1,-7,-1,-43,24,102*,1,-9%
CO[C@@H]1CN(C)C(=O)c2ccc(NS(=O)(=O)c3ccccc3F)cc2OC[C@@H](C)NC[C@H]1C,/,/,/,/,/,-1,/
COc1ccc(-n2nnnc2SCC(=O)c2ccc3c(c2)OCCO3)cc1,-1,-4,-1,-9,98*,/,-3%
COCC#Cc1ccc2c(c1)O[C@H](CN(C)Cc1ccc(F)cc1)[C@@H](C)CN([C@@H](C)CO)S2(=O)=O,/,/,/,/,/,-1,/
CSc1nnc2c(n1)OC=Nc1ccccc1-2,0,-6,-6,-5,67*,/,-5%
N=C1S/C(=C\c2ccc(-c3ccccc3C(=O)O)o2)C(=O)N1c1ccc2c(c1)OCO2,1,1,/,/,99*,20,-4%
Nc1c2c(=O)[nH]c(O)cc2nn1-c1ccccc1,1,2,/,/,100*,40*,-3%
CC1(C)CC(=O)C(CC2C(=O)CC(C)(C)CC2=O)C(=O)C1,1,0,12,7,-1,-1,/
COc1ccc(-c2nn(-c3ccccc3)cc2C(=O)Nc2ccc(C(=O)O)cc2)cc1,0,-1,62,-1,73*,4,-3%
COc1ccccc1N(CC(=O)NCC1CCCO1)C(=O)CNS(=O)(=O)c1ccc(C)cc1 (configuration not stated),-1,1,-7,-11,69*,/,0%
COc1ccc(-c2nc(CN3CCC(C(=O)NC4CCCc5ccccc54)CC3)c(C)o2)cc1OC (configuration not stated),0,3,/,/,-7,-1,/
C[C@H]1CN([C@@H](C)CO)C(=O)c2cc(NC(=O)CCCCCC(=O)Nc3ccccc3N)ccc2O[C@@H]1CN(C)S(C)(=O)=O,/,/,/,/,/,-1,/
COc1ccc(CN(C)C[C@H]2OCCCC[C@@H](C)Oc3ccc(NS(=O)(=O)c4ccc(Cl)cc4)cc3C(=O)N([C@H](C)CO)C[C@H]2C)cc1,/,/,/,/,/,2,/
COc1ccc2c3c([nH]c2c1)[C@@H](CO)N(CC1CCOCC1)CC31CN(C(=O)C2CCOCC2)C1,/,/,/,/,/,8,/
COc1ccc(N2CCN(c3ncnc4c3[nH]c3ccccc34)CC2)cc1,-4,0,43,5,0,/,/
